Measured values reported in PubChem BioAssay (Tox21).
Inconclusive results are not listed. Entries that show only a call come without a potency. Active and inactive are the calls of the source. Unless noted, calls come from the whole dose curve; as a rule, active = well fitted curve in the direction sought with a large enough effect in the repeat runs; inconclusive = weak or mixed curves; inactive = no such curve, though single readings can be large; an effect the other way counts as inactive or inconclusive. Residues, ends and D or L forms follow the SMILES beside them.

Assays:
[1] = qHTS assay to identify aromatase inhibitors - cell viability counter screen (AID 743084);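 note: cells stimulated with testosterone during compound exposure; nearly all actives have a fitted effect of over 55% in size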
[2] = target: Aryl hydrocarbon receptor (Homo sapiens) (UniProt P35869); assay: qHTS assay to identify small molecule that activate the aryl hydrocarbon receptor (AhR) signaling pathway (AID 743085); note: nearly all actives have a fitted effect of over 15% in size; note: potency is the fitted concentration of half-maximal effect;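 for activation: HG2L7.5c1 human HepG2 liver cells with stably integrated DRE-driven firefly reporter; series mostly up to about 70 µM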
Procedure, shortened: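 HepG2 cells stably carrying a 20-DRE firefly luciferase reporter (HG2L7.5c1) treated with compound for 24 hr at 37C. Luciferase read by ONE-Glo luminescence, with CellTiter-Fluor viability read first.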

[3] = qHTS assay to identify small molecule that activate the aryl hydrocarbon receptor (AhR) signaling pathway - cell viability counter screen (AID 743086);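 note: HepG2 liver cells carrying the AhR DRE luciferase reporter; series mostly up to about 70 µM; nearly all actives have a fitted effect of over 45% in size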
Procedure, shortened: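 HepG2-AhR-luc (HG2L7.5c1) cells, 4000/well, treated 24 h at 37 C with compound; viability measured as CellTiter-Fluor fluorescence after 30 min in the same wells as the luciferase read.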

[4] = target: Peroxisome proliferator-activated receptor gamma (Homo sapiens) (UniProt P37231); assay: qHTS assay to identify small molecule agonists of the peroxisome proliferator-activated receptor gamma (PPARg) signaling pathway (AID 743094; active = well fitted activation curve with a large enough effect in the signal ratio in the repeat runs, not every such curve was filed as active; the % refers to the signal ratio)
Procedure, shortened: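 Fluorescence-based beta-lactamase readout in HEK293H PPARg UAS-bla cells after 17 h compound exposure (37C) and 1 h B/G FRET substrate incubation at room temperature.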

[5] = target: Peroxisome proliferator-activated receptor gamma (Homo sapiens) (UniProt P37231); assay: qHTS assay to identify small molecule antagonists of the peroxisome proliferator-activated receptor gamma (PPARg) signaling pathway (AID 743191; calls by dose curve; note: series mostly up to about 63 µM; nearly all actives have a fitted effect of over 30% in size)
Procedure, shortened: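 GeneBLAzer PPARg UAS-bla HEK293H cells, 5 h post-plating, exposed to compounds 17 h at 37C. LiveBLAzer B/G FRET substrate added for 1 h at room temperature; beta-lactamase reporter read by fluorescence intensity.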

[6] = qHTS assay to identify small molecule antagonists of the peroxisome proliferator-activated receptor gamma (PPARg) signaling pathway - cell viability counter screen (AID 743194); note: nearly all actives have a fitted effect of over 55% in size
Procedure, shortened: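 Cytotoxicity counter screen in PPARg-bla HEK293H cells, same wells as reporter assay. Compounds plus 50 nM rosiglitazone (final) for 17 h at 37 C, then viability read by CellTiter-Glo luminescence.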

[7] = qHTS assay for small molecule agonists of the antioxidant response element (ARE) signaling pathway (AID 743202; active = well fitted activation curve with a large enough effect in the signal ratio in the repeat runs, not every such curve was filed as active; the % refers to the signal ratio)
Procedure, shortened: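 HepG2 ARE-bla reporter line, 2,000 cells/well; 5 h preincubation 37 C/5% CO2; compound (DMSO) 16 h 37 C; B/G FRET substrate 2 h RT; fluorescence intensity.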

[8] = qHTS assay for small molecule agonists of the antioxidant response element (ARE) signaling pathway - cell viability counter screen (AID 743203; calls by dose curve; note: nearly all actives have a fitted effect of over 55% in size)
Procedure, shortened: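 Parallel cytotoxicity read-out for the ARE-bla screen: HepG2 reporter cells, 16 hrs with compounds, then CellTiter-Glo luminescence.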

[9] = qHTS assay for small molecule activators of the heat shock response signaling pathway - cell viability counter screen (AID 743209); note: nearly all actives have a fitted effect of over 50% in size
Procedure, shortened: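 To flag cytotoxic compounds, HSE-bla HeLa cells plated at 1500 cells/well were dosed for 5 h at 37 C, followed by the reporter FRET read and then CellTiter-Glo, with luminescence recorded 30 min after reagent addition.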

[10] = qHTS assay for small molecule activators of the heat shock response signaling pathway (AID 743210; active = well fitted activation curve with a large enough effect in the signal ratio in the repeat runs, with a control signal flat, not every such curve was filed as active; the % refers to the signal ratio;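 note: HeLa cells with beta-lactamase reporter driven by heat shock elements; series mostly up to about 63 µM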)
Procedure, shortened: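 Beta-lactamase reporter read-out: FRET substrate fluorescence after 2.5 h at RT, following 5 h compound treatment at 37 C of HeLa cells carrying HSE-driven bla reporter; quantitative HTS format.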

[11] = qHTS assay to identify small molecule agonists of the peroxisome proliferator-activated receptor delta (PPARd) signaling pathway - cell viability counter screen (AID 743211); note: nearly all actives have a fitted effect of over 55% in size
Procedure, shortened: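 PPARd-bla HEK293H cells (3000/well) were pre-incubated 5 h at 37 C, then exposed to compound for 17 h at 37 C. After 2 h with LiveBLAzer substrate, CellTiter-Glo was added to the same wells; luminescence read after 30 min at room temperature.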

[12] = target: Peroxisome proliferator-activated receptor delta (Homo sapiens) (UniProt Q03181); assay: qHTS assay to identify small molecule agonists of the peroxisome proliferator-activated receptor delta (PPARd) signaling pathway (AID 743212; calls by dose curve)
Procedure, shortened: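 Read-out: beta-lactamase FRET fluorescence after 2 h room-temperature incubation with LiveBLAzer B/G substrate. Cells were HEK293H carrying a UAS-bla reporter for PPARd, treated at 37 C with DMSO-dissolved compounds.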

[13] = qHTS assay to identify small molecule antagonists of the peroxisome proliferator-activated receptor delta (PPARd) signaling pathway - cell viability counter screen (AID 743213); note: nearly all actives have a fitted effect of over 50% in size
Procedure, shortened: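 Luminescence from CellTiter-Glo, added after the bla read and incubated 30 min at room temperature, gives viability of HEK293H PPARd-bla cells exposed to compounds for 17 h at 37 C with 300 nM L165041.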

[14] = target: Peroxisome proliferator-activated receptor delta (Homo sapiens) (UniProt Q03181); assay: qHTS assay to identify small molecule antagonists of the peroxisome proliferator-activated receptor delta (PPARd) signaling pathway (AID 743215; active = well fitted inhibition curve with a large enough effect in the signal ratio in the repeat runs, not every such curve was filed as active; the % refers to the signal ratio;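 note: cells stimulated with agonist L165041 at 300 nM final during compound exposure; series mostly up to about 62 µM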)
Procedure, shortened: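 Screen format: qHTS, antagonist mode. HEK293H PPARd-bla cells received compound and 300 nM L165041 (final), 17 h, 37 C. Beta-lactamase detected via FRET substrate fluorescence, 2 h, room temperature.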

[15] = target: Bile acid receptor (Homo sapiens) (UniProt Q96RI1); assay: qHTS assay to identify small molecule antagonists of the farnesoid-X-receptor (FXR) signaling pathway (AID 743217; active = well fitted inhibition curve with a large enough effect in the signal ratio in the repeat runs, not every such curve was filed as active; the % refers to the signal ratio)
Procedure, shortened: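 Quantitative HTS, beta-lactamase reporter format: FXR-UAS-bla HEK 293T cells co-treated 16 h at 37 °C with compounds and 50 uM final chenodeoxycholic acid, then read by B/G FRET fluorescence.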

[16] = qHTS assay to identify small molecule agonists of the farnesoid-X-receptor (FXR) signaling pathway - cell viability counter screen (AID 743218); note: nearly all actives have a fitted effect of over 45% in size
Procedure, shortened: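 Same-well cytotoxicity check on FXR-UAS-bla HEK 293T cells: 5 h attachment, 16 h compound at 37 C, CellTiter-Glo luminescence read at room temperature after 30 min.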

[17] = target: Bile acid receptor (Homo sapiens) (UniProt Q96RI1); assay: qHTS assay to identify small molecule agonists of the farnesoid-X-receptor (FXR) signaling pathway (AID 743220; active = well fitted activation curve with a large enough effect in the signal ratio in the repeat runs, not every such curve was filed as active; the % refers to the signal ratio)
Procedure, shortened: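 FXR-UAS-bla HEK 293T cells carrying a UAS-driven beta-lactamase reporter were plated for 5 h at 37C/5% CO2, then exposed to DMSO-dissolved Tox21 10K compounds for 16 h at 37C. A LiveBLAzer B/G FRET substrate was loaded for 2 h at room temperature before fluorescence reading.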

[18] = qHTS assay to identify small molecule antagonists of the farnesoid-X-receptor (FXR) signaling pathway - cell viability counter screen (AID 743221; active = well fitted cell-killing curve with a large enough effect in the repeat runs, not every such curve was filed as active; note: nearly all actives have a fitted effect of over 50% in size)
Procedure, shortened: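 GeneBLAzer FXR-UAS-bla HEK 293T cells, compound plus chenodeoxycholic acid (50 uM final), 16 h at 37 C. CellTiter-Glo added to the same wells after the beta-lactamase read; luminescence read after 30 min at room temperature as viability.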

[19] = target: Vitamin D3 receptor (Homo sapiens) (UniProt P11473); assay: qHTS assay to identify small molecule agonists of the vitamin D receptor (VDR) signaling pathway (AID 743222; calls by dose curve)
Procedure, shortened: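 Using LiveBLAzer B/G FRET detection, agonism was scored in VDR-bla cells exposed overnight (16 h, 37C) to DMSO-dissolved compounds; substrate incubation was 2 h at room temperature.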

[20] = target: Vitamin D3 receptor (Homo sapiens) (UniProt P11473); assay: qHTS assay to identify small molecule antagonists of the vitamin D receptor (VDR) signaling pathway (AID 743223; active = well fitted inhibition curve with a large enough effect in the signal ratio in the repeat runs, not every such curve was filed as active; the % refers to the signal ratio)
Procedure, shortened: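 VDR-bla cells were treated with compound plus 3 nM final 1alpha,25-dihydroxyvitamin D3 for 16 h at 37C. Beta-lactamase reporter read by B/G FRET substrate fluorescence after 2 h at room temperature. qHTS format.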

Aryl hydrocarbon receptor (Homo sapiens), sequence (P35869 whole entry, looked up): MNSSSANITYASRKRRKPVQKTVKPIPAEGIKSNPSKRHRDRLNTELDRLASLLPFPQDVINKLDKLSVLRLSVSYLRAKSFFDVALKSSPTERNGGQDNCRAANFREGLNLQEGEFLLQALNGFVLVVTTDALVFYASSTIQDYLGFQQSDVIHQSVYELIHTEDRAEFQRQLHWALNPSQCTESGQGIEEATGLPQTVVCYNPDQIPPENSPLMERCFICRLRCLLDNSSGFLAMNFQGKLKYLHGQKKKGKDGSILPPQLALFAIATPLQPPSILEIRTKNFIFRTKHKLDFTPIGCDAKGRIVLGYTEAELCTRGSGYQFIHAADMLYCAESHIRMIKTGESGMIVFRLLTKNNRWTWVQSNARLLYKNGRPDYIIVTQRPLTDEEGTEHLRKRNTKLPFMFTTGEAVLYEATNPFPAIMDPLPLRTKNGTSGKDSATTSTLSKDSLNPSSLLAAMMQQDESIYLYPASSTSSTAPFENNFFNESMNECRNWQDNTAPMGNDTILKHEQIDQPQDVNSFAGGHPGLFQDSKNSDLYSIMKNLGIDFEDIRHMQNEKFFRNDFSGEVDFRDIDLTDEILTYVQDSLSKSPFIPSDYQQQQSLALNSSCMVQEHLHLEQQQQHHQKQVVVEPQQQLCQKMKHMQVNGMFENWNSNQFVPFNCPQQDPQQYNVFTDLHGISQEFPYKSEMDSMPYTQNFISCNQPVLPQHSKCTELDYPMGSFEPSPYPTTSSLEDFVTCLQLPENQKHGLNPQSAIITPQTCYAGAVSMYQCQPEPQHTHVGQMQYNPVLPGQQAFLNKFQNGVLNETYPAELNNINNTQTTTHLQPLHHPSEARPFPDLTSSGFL
Peroxisome proliferator-activated receptor gamma (Homo sapiens), sequence (P37231 whole entry, looked up): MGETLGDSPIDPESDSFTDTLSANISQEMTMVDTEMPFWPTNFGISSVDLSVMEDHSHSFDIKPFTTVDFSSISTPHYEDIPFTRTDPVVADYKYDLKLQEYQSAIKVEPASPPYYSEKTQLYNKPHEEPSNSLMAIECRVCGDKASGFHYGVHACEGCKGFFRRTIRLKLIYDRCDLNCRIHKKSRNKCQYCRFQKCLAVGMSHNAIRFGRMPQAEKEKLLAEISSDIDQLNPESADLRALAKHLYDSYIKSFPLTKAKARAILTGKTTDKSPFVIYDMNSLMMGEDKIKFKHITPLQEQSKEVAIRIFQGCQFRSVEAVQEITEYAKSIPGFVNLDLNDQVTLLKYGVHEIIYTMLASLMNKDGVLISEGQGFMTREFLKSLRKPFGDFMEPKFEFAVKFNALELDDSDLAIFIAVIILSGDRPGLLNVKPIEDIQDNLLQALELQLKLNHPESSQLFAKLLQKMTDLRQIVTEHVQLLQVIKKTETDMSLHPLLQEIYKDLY
Vitamin D3 receptor (Homo sapiens), sequence (P11473 whole entry, looked up): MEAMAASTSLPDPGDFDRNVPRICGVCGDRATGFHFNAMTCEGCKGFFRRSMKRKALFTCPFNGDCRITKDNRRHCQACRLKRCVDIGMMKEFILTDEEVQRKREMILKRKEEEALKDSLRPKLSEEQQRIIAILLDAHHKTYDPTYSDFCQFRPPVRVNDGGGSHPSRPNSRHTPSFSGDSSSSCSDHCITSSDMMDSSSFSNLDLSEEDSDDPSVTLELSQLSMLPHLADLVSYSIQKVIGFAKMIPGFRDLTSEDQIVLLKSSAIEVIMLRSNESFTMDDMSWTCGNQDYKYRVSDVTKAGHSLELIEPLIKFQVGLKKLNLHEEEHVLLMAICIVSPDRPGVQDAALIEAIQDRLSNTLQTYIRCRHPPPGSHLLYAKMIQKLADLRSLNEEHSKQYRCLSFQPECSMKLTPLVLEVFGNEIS
Peroxisome proliferator-activated receptor delta (Homo sapiens), sequence (Q03181 whole entry, looked up): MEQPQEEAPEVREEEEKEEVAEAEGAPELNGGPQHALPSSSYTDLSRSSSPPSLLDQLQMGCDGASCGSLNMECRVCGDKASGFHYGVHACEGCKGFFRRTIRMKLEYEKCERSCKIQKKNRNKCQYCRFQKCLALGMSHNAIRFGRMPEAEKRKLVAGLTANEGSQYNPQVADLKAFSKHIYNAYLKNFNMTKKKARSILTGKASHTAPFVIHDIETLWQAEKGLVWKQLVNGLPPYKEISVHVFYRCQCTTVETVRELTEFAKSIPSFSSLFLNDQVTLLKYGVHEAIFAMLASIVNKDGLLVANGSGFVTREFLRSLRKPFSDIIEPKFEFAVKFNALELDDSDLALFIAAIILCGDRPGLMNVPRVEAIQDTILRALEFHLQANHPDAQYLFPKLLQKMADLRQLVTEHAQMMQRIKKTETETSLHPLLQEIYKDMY
Bile acid receptor (Homo sapiens), sequence (Q96RI1 whole entry, looked up): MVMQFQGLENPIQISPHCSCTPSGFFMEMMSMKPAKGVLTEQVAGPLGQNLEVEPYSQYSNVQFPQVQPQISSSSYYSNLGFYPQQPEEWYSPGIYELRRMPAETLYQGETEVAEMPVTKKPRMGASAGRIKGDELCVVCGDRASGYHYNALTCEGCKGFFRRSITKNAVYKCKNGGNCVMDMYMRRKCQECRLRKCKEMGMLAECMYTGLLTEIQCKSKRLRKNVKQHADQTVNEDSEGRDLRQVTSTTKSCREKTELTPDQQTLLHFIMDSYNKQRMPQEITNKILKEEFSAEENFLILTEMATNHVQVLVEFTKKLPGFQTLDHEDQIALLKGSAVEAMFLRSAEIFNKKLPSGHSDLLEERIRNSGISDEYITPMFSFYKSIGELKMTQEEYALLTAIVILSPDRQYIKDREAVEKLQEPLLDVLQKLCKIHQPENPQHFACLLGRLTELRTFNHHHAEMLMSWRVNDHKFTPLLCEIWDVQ

Row | Structure (SMILES) | Potency [1] | Potency [2] | Potency [3] | outcome [4] | outcome [5] | outcome [6] | Potency [7] | outcome [8] | outcome [9] | outcome [10] | outcome [11] | outcome [12] | outcome [13] | outcome [14] | Potency [15] | outcome [16] | outcome [17] | outcome [18] | outcome [19] | outcome [20]
1 | C1N2CN3CN1CN(C2)C3 | inactive | inactive | inactive | inactive | inactive | inactive | inactive | inactive | inactive | inactive | inactive | inactive | inactive | inactive | inactive | inactive | inactive | inactive | inactive | inactive
2 | O=S(=O)(O)NC1CCCCC1 | inactive | inactive | inactive |  |  | inactive | inactive | inactive |  | inactive | inactive |  |  |  |  | inactive |  | inactive | inactive | inactive
3 | CCCCC(CC)COC(=O)/C=C/c1ccc(OC)cc1 (stereo not drawn) | inactive | inactive |  | inactive | inactive | inactive | inactive | inactive | inactive | inactive | inactive | inactive | inactive | inactive |  | inactive |  | inactive | inactive | inactive
4 | O=C(C1CCCCC1)N1CC(=O)N2CCc3ccccc3C2C1 (stereo not drawn) | inactive | inactive |  | inactive | inactive | inactive | inactive | inactive | inactive | inactive | inactive | inactive | inactive | inactive |  | inactive |  | inactive | inactive | inactive
5 | NC(=O)NC1NC(=O)NC1=O (stereo not drawn) | inactive | inactive | inactive | inactive | inactive | inactive | inactive | inactive |  | inactive | inactive | inactive |  | inactive |  | inactive |  | inactive | inactive | inactive
6 | NC(=O)c1ccccc1O | inactive | inactive | inactive | inactive | inactive | inactive | inactive | inactive |  | inactive | inactive | inactive | inactive | inactive | inactive | inactive | inactive | inactive | inactive | inactive
7 | Nc1ccc(S(=O)(=O)Nc2nccs2)cc1 | inactive | inactive | inactive | inactive | inactive | inactive | inactive | inactive |  | inactive | inactive | inactive | inactive | inactive |  | inactive |  | inactive | inactive | inactive
8 | CC(O)CN(CCN(CC(C)O)CC(C)O)CC(C)O (stereo not drawn) | inactive | inactive |  | inactive | inactive | inactive | inactive | inactive | inactive | inactive | inactive | inactive |  | inactive | inactive | inactive | inactive | inactive | inactive | inactive
9 | CC1(C)[C@@H]2CC[C@@]1(C)C(=O)C2 | inactive | inactive | inactive |  |  | inactive | inactive | inactive |  | inactive | inactive | inactive | inactive | inactive |  | inactive |  | inactive | inactive | inactive
10 | O=C(O)CS | inactive | inactive | inactive | inactive | inactive | inactive | inactive | inactive |  | inactive | inactive | inactive |  | inactive |  | inactive |  | inactive | inactive | inactive
11 | Nc1ccc(S(=O)(=O)c2ccc(N)cc2)cc1 | inactive | inactive | inactive | inactive | inactive | inactive | inactive | inactive | inactive | inactive | inactive | inactive |  | inactive | inactive | inactive | inactive | inactive |  | 
12 | NNC(=O)c1ccncc1 | inactive | 13.3 µM (active) | inactive | inactive | inactive | inactive | inactive | inactive |  | inactive | inactive | inactive |  | inactive |  | inactive |  | inactive | inactive | inactive
13 | C/C=C/c1ccc(OC)cc1 | inactive | inactive | inactive | inactive |  | inactive | inactive | inactive | inactive | inactive | inactive | inactive |  |  |  | inactive |  | inactive |  | 
14 | CCCCC1C(=O)N(c2ccccc2)N(c2ccccc2)C1=O | inactive | inactive | inactive | inactive | inactive | inactive | inactive | inactive | inactive | inactive | inactive |  |  |  | inactive | inactive | inactive | inactive | inactive | inactive
15 | CCCNC(=O)NS(=O)(=O)c1ccc(Cl)cc1 | inactive | inactive |  | inactive | inactive | inactive | inactive | inactive | inactive | inactive | inactive | inactive | inactive | inactive |  | inactive |  | inactive | inactive | inactive
16 | COC(=O)[C@H](Cc1ccccc1)NC(=O)[C@@H](N)CC(=O)O (H-Asp-Phe-OMe) | inactive | inactive | inactive | inactive | inactive | inactive | inactive | inactive |  | inactive | inactive | inactive |  | inactive | inactive | inactive | inactive | inactive |  | 
17 | Cc1ccccc1C(OCCN(C)C)c1ccccc1 (stereo not drawn) | inactive | inactive | inactive | inactive | inactive | inactive | inactive | inactive |  | inactive |  | inactive |  | inactive | inactive | inactive | inactive | inactive |  | 
